In PubChem BioAssay AID1359 (The Scripps Research Institute Molecular Screening Center, 2008):
Screen size: about 220,000 compounds; about 970 (0.44%) were called active. Rule as the data show it: active = activation above about 27%; inactive = the rest. Many of the other results were omitted from the sample, so actives are more common in it than they were.

target: Neuropeptide Y receptor type 2 (Homo sapiens) (UniProt P49146); assay: NPY-Y2 potentiators or agonists, primary screen, cell-based (AID 1359); settings: cells expressing NPY-Y2, potentiator/agonist read-out; at 3.6 µM; active compounds read high;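 also: cells stimulated with NPY near EC25 plus isoproterenol at EC100; 0% = vehicle plus submaximal agonist and 100% = vehicle plus saturating agonist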
Sequence (P49146 whole entry, looked up): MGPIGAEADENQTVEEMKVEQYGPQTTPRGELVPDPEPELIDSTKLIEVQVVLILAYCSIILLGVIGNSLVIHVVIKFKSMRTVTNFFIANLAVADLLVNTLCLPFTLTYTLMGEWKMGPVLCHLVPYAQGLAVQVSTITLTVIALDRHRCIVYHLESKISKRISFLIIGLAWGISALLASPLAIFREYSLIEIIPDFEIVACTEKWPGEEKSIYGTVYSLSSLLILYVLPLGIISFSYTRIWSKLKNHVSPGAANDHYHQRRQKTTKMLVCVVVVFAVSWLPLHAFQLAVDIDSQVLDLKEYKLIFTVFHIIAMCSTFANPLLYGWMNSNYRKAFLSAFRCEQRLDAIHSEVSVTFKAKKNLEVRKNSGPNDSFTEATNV

activation, active:
O=C1c2ccccc2C(=O)c2c1cccc2N1CCN(Cc2ccccc2)CC1 48.8%
COc1cc(NC(=O)c2ccccc2NS(=O)(=O)c2ccc(Cl)s2)cc(OC)c1 44%
Cc1ccccc1-n1nnc2c(=O)oc3ccccc3c21 32.7%
Cc1cccc(NC(=O)C(C)N2C(=O)C3C4CC(C(Br)C4Br)C3C2=O)c1 (stereo unspecified) 33.6%
OC(COc1cccc2ccccc12)CN1CCN(c2ccccn2)CC1 (stereo unspecified) 58.3%
Cc1ccc(CCNC(=O)C2CCN(S(=O)(=O)N3CCCC3)CC2)cc1 104%
CN(Cc1ccccc1)C(=O)CCNC(=O)Cn1cnc2ccccc2c1=O 54.9%
Cc1cccc(C)c1Nc1c(-c2ccccc2O)nc2ncccn12 56.5%
CC(=O)c1ccc2c(c1)OCCOCCOc1ccc(C(C)=O)cc1OCCOCCO2 43.3%
COc1cccc2sc(N(CCCN(C)C)C(=O)C(c3ccccc3)c3ccccc3)nc12 95.6%

activation, inactive:
COc1cccc(NC(=S)NC(=O)c2c(Cl)c(C)nn2C)c1 -1.69%
Cc1cccc(C)c1NC(=O)C(c1ccccc1)N1CC(=O)Nc2ccccc21 (stereo unspecified) -1.44%
CCC(=O)c1ccc(N2CCN(C(=O)c3cc([N+](=O)[O-])ccc3F)CC2)c(F)c1 -2.53%
O=[N+]([O-])c1cccc(C2=NCCS2)c1 5.16%
COc1ccc(OCc2cn3c(C)cc(C)nc3n2)cc1 1.94%
O=C(O)/C=C\C(=O)Nc1ccc(OCc2ccccc2)cc1 -1.76%
Cc1ccc(NS(=O)(=O)c2cccs2)cc1S(=O)(=O)N1CCCCCC1 3.99%
COc1ccc(C2c3c(C)nn(-c4ccccc4)c3NC(=O)N2c2ccccc2)cc1 (stereo unspecified) 11.1%
O=C1CC(Sc2ncn[nH]2)C(=O)N1c1ccccc1 (stereo unspecified) -10.2%
CN(C)S(=O)(=O)c1ccc(NC(=O)COC(=O)Cn2[nH]c(=O)c3ccccc3c2=O)cc1 -2.17%
C=CCSc1nnc(NC(=O)c2ccc(NC(C)=O)cc2)s1 -3.89%
COc1cccc(CNn2cn[nH]c2=S)c1OCc1ccccc1 2.42%
C/C(=N\NC(=O)C(N)=O)c1ccc2c(c1)OCCO2 -7.65%
Cc1nccn1CC(=O)N/N=C/c1ccc(O)c(O)c1 -13.1%
CC(=O)C1C(c2cccc(Oc3ccccc3)c2)NC(=O)NC1(O)C(F)(F)F (stereo unspecified) 6.91%
C#CCOCCOCCOCCNc1nc(N2CCN(C(=O)[C@H](Cc3ccc(O)cc3)n3cc(C(N)CC(C)C)nn3)CC2)nc(N2CCN(C(=O)[C@H](CCC(=O)O)n3cc(C(N)[C@H](C)CC)nn3)CC2)n1 (stereo partly specified) -9.15%
O=C(NCCc1ccccn1)c1cc(-c2ccc(Cl)cc2)nc2ccccc12 -15.9%
NC(=O)c1ccc(N2CCOCC2)nc1 -10.3%
OC(c1ccccc1)c1nccn1Cc1ccccc1 (stereo unspecified) 3.61%
COc1ccc(C(=O)C2CCCN(Cc3ccc4nonc4c3)C2)c(C)c1 (stereo unspecified) -20.8%
OCCNCc1cccc(OCc2ccccc2Cl)c1 -2.33%
CSCC(=O)N1CCCC(C(=O)c2cc(F)ccc2F)C1 (stereo unspecified) 0.81%
CCOc1ccc(C(=O)NC2CCN(CC(=O)NCc3cccs3)CC2)cc1 13.5%
Cc1ccc(S(=O)(=O)N2CCN(C(=O)COC(=O)c3c(C)noc3C)CC2)c(C)c1 -1.02%
COc1ccc2nc(Nc3nc4ccc(NC(C)=O)cc4s3)sc2c1 -3.69%
CCOC(=O)c1sc2nc(C)[nH]c(=O)c2c1C -3.44%
Cc1c(C(=O)NCCCc2ccccc2)cccc1[N+](=O)[O-] 2.52%
O=C(Nc1ccccc1)Nc1ccc(C(F)(F)F)cn1 4.92%
O=[N+]([O-])c1ccc(N2CCN(CC(O)COc3ccccc3)CC2)cc1 (stereo unspecified) -7.01%
CC(=O)c1c(C)[nH]c(=S)c(C#N)c1-c1ccc(F)cc1 -13.5%
O=C(CN1CCN(Cc2ccccc2)CC1)NC(c1ccccc1)c1ccccc1 -14%
CN(C)CCNC(CC(=O)Nc1ccc(Cl)c(Cl)c1)C(=O)O (stereo unspecified) 4.29%
O=C1c2ccccc2C(=O)c2c1cccc2N1CCN(CCO)CC1 7.55%
C[n+]1ccc(/C=C/c2c[nH]c3ccccc23)cc1 3.07%
C#CCOCCOCCOCCNc1nc(N2CCN(C(=O)[C@H](CCC(=O)O)n3cc(C(N)CO)nn3)CC2)nc(N2CCN(C(=O)[C@H](Cc3ccc(O)cc3)n3cc(C(N)[C@H](C)CC)nn3)CC2)n1 (stereo partly specified) -0.84%
Cc1cccc(-c2nc3c(c(SCC(=O)N4CCOCC4)n2)CCCC3)c1 -7.06%
CCOC(=O)c1[nH]ncc1CN1CCCC(C(=O)c2ccc(OC)cc2C)C1 (stereo unspecified) 3.33%
C/C(=C\c1ccco1)CN1CCC(N2CCC(C(=O)N3CCOCC3)CC2)CC1 -15.1%
CC(=O)OC(C(=O)NCCc1ccccc1)c1cccnc1 (stereo unspecified) -16.8%
Cc1ccccc1OCC(O)CN1CCN(c2ccccn2)CC1 (stereo unspecified) 17.9%
Cc1noc(COc2ccccc2OCc2onc(C)c2Cl)c1Cl 0.6%
CC(=O)c1c(-c2ccccc2)c2ccccc2[nH]c1=O 6.99%
CC(O)CNCCOc1cccc(Oc2ccccc2)c1 (stereo unspecified) -22.6%
CCOC(=O)/C(=C\c1ccc([N+](=O)[O-])cc1)C(=O)c1cc(C(C)=O)c(Nc2ccccc2)s1 -2.39%
Cc1cc(C)cc(OCC(=O)NCc2cc(C)nc3ccccc23)c1 -3.92%
Cc1cc(C)c(NC(=O)c2oc3ccccc3c2COc2ccccc2)c(C)c1 -12.9%
CSc1ccc(NC(=O)/C=C/C(=O)O)cc1 -0.23%
CC(=O)c1c(C)[nH]c(C(=O)COC(=O)c2cccc(S(=O)(=O)N(C)c3ccccc3)c2)c1C 10.4%
CCC(=O)N1CCC(C(N)=O)(N2CCCCC2)CC1 -10.4%
CCS(=O)(=O)N1CCCC(C(=O)NCc2ccc(C)cc2)C1 (stereo unspecified) 13%
O=C(NC(Cc1c[nH]c2ccccc12)C(=O)N/N=C/c1ccc(Br)cc1)c1cccs1 (stereo unspecified) 17.2%
